The values below come from ChEMBL document CHEMBL3988442, “University of Dundee, Small-Polar-MMV Screening Library” (2021).

Among all 48,000 compounds or so, about 13,000 (27%) showed an effect of 50% or more. This is one part of the list.

The subject of the experiment is Wolbachia pipientis. Kind of experiment: Anti-Wolbachia Cell-Based Screen. Type of experiment: functional. On the set-up: scale not given: in the data most compounds retested in dose-response had high values. The conditions noted are these: 5 µM.
With `CCNC(c1cccnc1)c1ccc(F)c(F)c1` (stereo not drawn), the “Percent Effect” value turned out to be -4.502%. As to `CCS(=O)(=O)N(C)C1CCN(C(=O)c2cccc(Cl)c2)CC1`, the “Percent Effect” value stood at -7.301%. Take `Cc1ccc(F)c(NC(=O)CCC(=O)N(C)Cc2nc(C)c[nH]2)c1`: the “Percent Effect” value is given as -39.22%. On to `O=C(CCc1ccccc1)NCC1CCN(Cc2cccs2)CC1`, for which the “Percent Effect” value was 102.9%.

As to `Cc1ncc(CNC(=O)CCc2cccc(F)c2)c(C2CCCN2C)n1` (stereo not drawn), the “Percent Effect” value is listed as 2.906%.

Take `CCC(CNC(=O)c1ccccc1Br)N1CCc2ccccc2C1` (stereo not drawn): the “Percent Effect” value is -9.585%. Regarding `Cc1ocnc1C(=O)N[C@H]1CN(CC2CCC2)C[C@@H]1C(C)C`, the “Percent Effect” value is reported as 16.35%. With `Cn1ccc(C(=O)N2CCCN(CCCc3ccccc3)CC2)cc1=O`, the “Percent Effect” value is reported as 5.22%.

For `Cc1ccsc1CN(Cc1cccnc1)C1CC(C)(C)NC(C)(C)C1.O=C(O)CC(O)(CC(=O)O)C(=O)O`, the “Percent Effect” value turned out to be 106.7%. For the compound `CC(C)c1cc(NC(=O)c2ccc(NC3CC3)nc2)[nH]n1`, the “Percent Effect” value was -1.016%. Turning to `O=C1CCC2(CCCN(c3ncc(F)cn3)CC2)N1Cc1ccccc1` (stereo not drawn), the “Percent Effect” value was -5.866%.

Consider `O=c1cc(N2CCNCC2)cnn1Cc1noc(C2CCCC2)n1`, for which the “Percent Effect” value was 5.676%.

In the case of `Cc1nn(C)c(C)c1C1CCCN1CC(=O)Nc1ccncc1` (stereo not drawn), the “Percent Effect” value is 1.396%. Turning to `COc1c(CNC2(c3ccc(Cl)cc3)CCC2)c(C)nn1C`, the “Percent Effect” value came out at -12.89%. On to `CC(C)[C@H](N)C(=O)N1CCSc2ccccc2C1.Cl`, for which the “Percent Effect” value is 101.9%. Next, `Cc1nc2c(c(=O)n1C)CN(C(=O)C1CCCN(CC(N)=O)C1)C2` (stereo not drawn): -6.994%; `COc1ccc(CC(=O)N2CCC(c3nncn3C)CC2)cc1F`: -9.824%. For `CC(NC(=O)N(C)Cc1ccsc1)c1nncn1C` (stereo not drawn) the value was -12.05%. Turning to `CCc1nnsc1C(=O)NCCCC(CC)(CC)C1OCCO1`, the “Percent Effect” value is recorded as -13.99%. As for `Cc1nn(C)c(Cl)c1C1CCCN1C(=O)CCNc1ncccn1` (stereo not drawn), the “Percent Effect” value came to 95.62%. For the compound `COC[C@H]1CCC[C@]12CN(C(=O)NCc1ccccc1)CCO2`, the “Percent Effect” value is listed as 18.34%. Next, `CN1CCN(c2ccc3ccc(C(=O)N4CCCO4)cn23)CC1.O=C(O)C(F)(F)F`: 0.4274%.

Consider `CC1c2ncc(CN3CCN(C)CC3)n2CCN1CC1CC1.O=C(O)C(F)(F)F.O=C(O)C(F)(F)F.O=C(O)C(F)(F)F` (stereo not drawn), for which the “Percent Effect” value worked out at -5.269%. As to `O=C(O)C(F)(F)F.c1nc2c(c(NC3CCC3)n1)CCNCC2`, the “Percent Effect” value came out at -15.15%.

Turning to `CC(C)OCCCNC(=O)Nc1cccc2ncccc12`, the “Percent Effect” value amounted to -8.776%. Take `OCCn1nnnc1Cc1ccc(Br)cc1`: the “Percent Effect” value worked out at -3.897%. Next, `Cc1sc(CN)nc1-c1ccc(Cl)cc1Cl`: -19.51%.

In the case of `CNC(=O)NC(=O)CCSc1ccccc1Cl`, the “Percent Effect” value was -6.595%. As to `Cc1ccc(-c2nc(CNc3ccc(C(N)=O)c(C)c3)cs2)o1`, the “Percent Effect” value stood at 16.54%. With `Cc1nc(CCC(N)=O)cc(C2CCNCC2)n1`, the “Percent Effect” value is 77.84%. Turning to `Cc1ccn(-c2ccc(NCc3ccnc(N4CCCCC4)c3)nn2)n1`, the “Percent Effect” value was 4.336%. Take `CCc1cnc(CN2CCC(O)(c3cc(OC)cc(OC)c3)CC2)o1`: the “Percent Effect” value is reported as -1.491%. As for `Cc1nnc(N2CCCC2)c(C(N)=O)c1C`, the “Percent Effect” value is -23.35%. As to `CCC(C)Oc1ccc(CNCCc2c[nH]cn2)cc1Cl` (stereo not drawn), the “Percent Effect” value is listed as 95.83%.

For the compound `CN(C)CCCNc1ncnc2cccc(F)c12`, the “Percent Effect” value is -15.41%. For `Cc1ncsc1CCCNC(=O)C1CC2(CCNCC2)CN1C` (stereo not drawn) the value was 23.09%; for `Cc1ccn(CCC(=O)NCCc2ccco2)n1`, 109.8%; for `CCOc1cccc(C(C)NCc2c(C)nn(C)c2N(C)C)c1` (stereo not drawn), 98.21%. Regarding `Cl.Cn1ncc2c1CCCC2NCc1ccc(Br)s1` (stereo not drawn), the “Percent Effect” value is reported as -6.912%.

Regarding `Cc1cnn(CC2CCCCN2Cc2nc(-c3ccoc3)no2)c1` (stereo not drawn), the “Percent Effect” value came out at 6.468%. For `CCc1cc(CNC(=O)N(C2CC2)C(C)c2ccco2)on1` (stereo not drawn), the “Percent Effect” value is reported as -6.882%. As to `Cc1ccc(F)c(S(=O)(=O)NCc2cccc(CS(C)(=O)=O)c2)c1`, the “Percent Effect” value is listed as -5.265%. Turning to `CC(C)N(C)Cc1cnc2n1CCN(C(=O)Cc1ccccn1)C2.O=C(O)C(F)(F)F.O=C(O)C(F)(F)F`, the “Percent Effect” value was 116.4%. Next, `Cn1c(N)nnc1SCc1c(F)cccc1Br`: -12.74%; `COc1ccc([C@@H]2CN(C(=O)CCC(F)(F)F)C[C@H]2NC(C)=O)cc1`: 11.36%; `COc1cccc(CN2CCC(Cc3cnc(CN(C)C)cn3)CC2)c1`: 111.9%. As to `CC(C)[C@@H]1CN(C(=O)NCCc2ccccc2)C[C@H]1NS(=O)(=O)N(C)C`, the “Percent Effect” value is recorded as -13.11%. With `Cc1cccc(CN2CC3(CCN(Cc4ccoc4)CC3)OCC2=O)n1.O=C(O)C(F)(F)F.O=C(O)C(F)(F)F`, the “Percent Effect” value is 122.8%. For `CCCSCC(=O)N1CCN(c2ccc(C)cc2)CC1C` (stereo not drawn) the value was -1.95%.

As to `COc1ncccc1NC(=O)c1[nH]nc(C(C)C)c1Br`, the “Percent Effect” value is 15.14%. In the case of `CC(C)c1nc(C2CCCN2C(=O)CN(C)Cc2ccccc2)no1` (stereo not drawn), the “Percent Effect” value is reported as -1.303%. For the compound `Cc1nn(C)c2nc(N(C)CC3CCN(CC(C)C)C3)sc12` (stereo not drawn), the “Percent Effect” value was -16.91%. For `Cc1nc2c(c(=O)n1C)CCN(Cc1cc3ccccc3[nH]1)CC2` the value was -25.51%; for `CCC(C)NC(=O)NCCC(=O)N1CCN(c2ccccn2)CC1` (stereo not drawn), 129.1%; for `O=C(NCC(O)c1cccs1)c1ccco1` (stereo not drawn), -9.342%. For `CNC(=O)[C@@H]1C[C@@H](NC(=O)Cc2cccs2)CN1C1CCOCC1`, the “Percent Effect” value was 0.5082%. As to `CC(=O)N[C@@H]1CN(Cc2nnc(-c3ccccc3)o2)C[C@H]1C(C)C`, the “Percent Effect” value is on record as 0.5134%. Next, `CN(Cc1cccc(O)c1)CC1CCCN(CCc2ccc(Cl)cc2)C1` (stereo not drawn): 2.569%; `CN(C)CCN1C(=O)CCC12CCCN(C(=O)c1cccnc1)CC2.O=C(O)C(F)(F)F.O=C(O)C(F)(F)F` (stereo not drawn): 104.4%; `COC1CCN(C(=O)c2cc(-c3ccc(Cl)cc3)on2)CC1`: 1.194%. Consider `COc1cc(NC2CCCN(c3ncccn3)C2)cc(OC)c1` (stereo not drawn), for which the “Percent Effect” value is listed as 107.2%.

As to `Cn1c(Cn2ccnc2)nnc1C1CCN(C(=O)c2ccoc2)CC1`, the “Percent Effect” value is on record as 96.26%. Next, `COc1ccc(Oc2ncccc2NC(=O)N2CCOC(C)C2)cc1` (stereo not drawn): 2.088%; `Clc1cc(Cl)cc(CN2CCC(NCc3cc[nH]n3)CC2)c1`: 16.8%; `CNc1cc(C)nc(C2CN(Cc3cc[nH]n3)CCO2)c1` (stereo not drawn): -11.69%. Regarding `Cn1c(=O)cc(C(=O)NC(Cc2ccsc2)c2cccnc2)[nH]c1=O` (stereo not drawn), the “Percent Effect” value is listed as 175.1%.

Consider `N#Cc1ccc(N2CCCC2Cn2cccn2)nc1` (stereo not drawn), for which the “Percent Effect” value is 15.37%. Consider `Cc1ccc(C)c2c(O)cc(CNCC(N)=O)nc12`, for which the “Percent Effect” value was -7.963%. For the compound `CCOc1ccc(C(=O)N2C[C@H]3CC[C@@H]2CN(C)C3)cc1OCC`, the “Percent Effect” value worked out at -32.38%.

Consider `COc1ccnc(NCc2ccccc2Cn2cccn2)n1`, for which the “Percent Effect” value was 13.47%. Turning to `CCn1c(Cn2cccn2)nnc1C1CCN(Cc2ccc(C)o2)CC1`, the “Percent Effect” value worked out at 4.312%.

For the compound `CC(C)N(CCNC(=O)N1CCCC(N(C)C)C1)C1CC1` (stereo not drawn), the “Percent Effect” value is 3.264%.

For the compound `Cc1nc(C2CCCN2C(=O)COCCOc2ccccc2)no1` (stereo not drawn), the “Percent Effect” value is given as -5.15%. Consider `CCc1cccc(OC2CN(C(=O)[C@@H](N)CCSC)C2)c1`, for which the “Percent Effect” value is 3.54%.

Turning to `CSc1ccc(C(=O)N2CC(=O)N(Cc3cccs3)CC(O)C2)cc1` (stereo not drawn), the “Percent Effect” value was found to be 110.9%. Turning to `COCCN(CCC#N)S(=O)(=O)c1cc(F)cc(F)c1`, the “Percent Effect” value was determined as -7.872%. Take `Cl.Cl.Clc1cccc(C[C@@H]2NCCC[C@@H]2Nc2cccc(Cl)c2)c1`: the “Percent Effect” value is 33.15%. For `COCCNC(=O)C(C)n1nc(-c2ccc(C)o2)cc(N)c1=O` (stereo not drawn) the value was 104.7%. In the case of `CS(=O)(=O)N[C@H]1COC[C@@H]2CN(Cc3ccco3)C[C@@H]21`, the “Percent Effect” value is 102.8%. For the compound `CCNC(=O)N1CC[C@H]2CC(=O)N(CCN3CCNC3=O)CC[C@H]2C1`, the “Percent Effect” value was 12.62%. For `CN(C)C(=O)c1nnn(-c2ccc(Br)cc2)n1` the value was 110.9%; for `CC(=O)Nc1nc(-c2ccc(F)cc2)c[nH]1`, 8.711%; for `CC(O)C1CCN(c2cc(Cl)ccc2C#N)CC1` (stereo not drawn), -3.342%. Take `CC(O)C(=O)N1CCC(c2nccn2Cc2cscn2)CC1` (stereo not drawn): the “Percent Effect” value came to -11.64%. With `COc1cnc(N2CCC(c3ncc[nH]3)CC2)nc1`, the “Percent Effect” value amounted to 16.53%. In the case of `c1cn(Cc2nnc(C3CCN(C4CCNCC4)CC3)n2C2CC2)cn1`, the “Percent Effect” value is -5.551%. For `CN(C)Cc1cnc2n1CCN(C(=O)Cc1ccc(F)cc1)CC2.O=C(O)C(F)(F)F` the value was -6.028%; for `N#Cc1cc(F)ccc1NCC1CCS(=O)(=O)CC1`, -20.22%; for `Cc1cc(C)n(CC(C)NC(=O)c2cc(CN3CCC(O)CC3)on2)n1` (stereo not drawn), -12.5%. On to `Cc1nn(C)c2c(NCc3cccnc3)nc(C3CC3)nc12`, for which the “Percent Effect” value is reported as -0.9652%. Take `CCc1nc(C)sc1C(=O)N1CCN(c2ncccc2C)CC1`: the “Percent Effect” value stood at 34.17%. With `O[C@@H]1C[C@H]2CN(CC3CCCCC3)[C@H](Cc3ccccc3)CN2C1`, the “Percent Effect” value was found to be 87.27%. For `O=C(Nc1ccc2c(c1)OCCO2)N1CCCN(Cc2cccs2)CC1`, the “Percent Effect” value was -12.77%. Consider `CCC[C@H]1CN(C(=O)c2ccc3[nH]c(CO)nc3c2)C[C@@H]1N`, for which the “Percent Effect” value came to 98.53%.

`Cc1nnc(SCCNC(=O)Cn2cnc3ccccc3c2=O)s1`: the “Percent Effect” value is recorded as -10.12%. As to `O=C(NC1(c2nnn(CC3CCCO3)n2)CCCC1)c1ccccc1` (stereo not drawn), the “Percent Effect” value was -21.33%.

For `N#Cc1cc(F)c(NCCc2cccnc2)c(F)c1`, the “Percent Effect” value is reported as 0.2383%. With `Cc1ccc(OCC2CCCN(CC3CCOCC3)C2)cc1` (stereo not drawn), the “Percent Effect” value is given as -21.59%. Consider `CC(C)(C)c1nnc(CN2CCOC(Cn3cncn3)C2)o1` (stereo not drawn), for which the “Percent Effect” value was found to be 5.198%.

For the compound `Cc1nc(CNC(=O)NC2CCCN(c3ncccn3)C2)cs1` (stereo not drawn), the “Percent Effect” value is given as 115.1%.

Take `CC(C)Oc1ccc(CNC(=O)CC(F)(F)F)cc1F`: the “Percent Effect” value is given as 4.736%. Take `c1cncc(-c2c[nH]c([C@@H]3COCCN3Cc3ccncc3)n2)c1`: the “Percent Effect” value is -1.952%. `CN1CCCC1c1cccc(Cc2ccc(F)cc2)n1` (stereo not drawn): the “Percent Effect” value is listed as 109.9%.
